13 compounds from PubChem BioAssay (NCI) can be followed below.

Each structure is given as a SMILES string. The panel holds about 83,000 compounds, 20% with a hit somewhere; the sample as a whole holds those more often.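 How to read the values: 0–100, growth inhibition (40 = 60% inhibited); 0, no net growth; -100 to 0, cell death (-40 = 40% of starting cells died; -100 = all dead).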 Unmarked numbers belong to inactive results. Active and inactive are the calls of the source. How the source made its calls: active means growth percent below 10; inactive means the rest.

This assay concerns HL-60(TB) leukemia. In words: NCI-60 one-dose screen, 48 h (100 = growth as untreated, 0 = no growth, -100 = all killed). The settings on record: 10 µM unless noted.
Turning to `CCOC(=O)c1cc(C)[nH]c(=O)c1C#N`, the growth was 121%.
To `C=C1c2nc3ccccc3n2C=C(c2ccc(OC)cc2)N1Cc1ccccc1` belongs 80%.
For the compound `N#C/C(=C\c1ccc(Br)cc1)n1nnc2cccc(F)c21`, the growth was -9.67% (active).
As to `COc1ccc(-c2cn(-c3ccccc3)c(-c3ccccc3)n2)cc1OC`, the growth was 8.37% (active).
On to `O=C1Nc2ccccc2/C1=C\c1nc(C2CCN(S(=O)(=O)c3ccc(F)cc3)CC2)n2ccccc12`, for which the growth was 92.3%.
For the compound `Cc1c(O)ccc(SC#N)c1C`, the growth was 101%.
Under `Cc1cc2c(c(=O)o1)C(c1ccc(OC(=O)N3CCOCC3)cc1)C(C#N)=C(N)O2` (stereo not drawn) stands 104%; under `CC(C)Cn1cnc2c3ccccc3nc(NCn3nc(-c4cc(Cl)cc(Cl)c4Cl)oc3=S)c21`, 43.8%; under `CN([O-])c1nc(N(C)[O-])nc(N2CCOCC2)n1.CN([O-])c1nc(N(C)[OH2+])nc(N2CCOCC2)n1.[Fe+3]`, 93.8% [100 µM].
`C=C1CC[C@@H]2[C@](C)(COC(C)=O)[C@H](OC(C)=O)CC[C@@]2(C)[C@@H]1CC(Nc1ccc(S(=O)(=O)Nc2cc(C)on2)cc1)C1=CCOC1=O` (stereo partly drawn): the growth was -2.05% (active).
For the compound `O=C(/C=C/c1ccc(Cl)cc1)c1cccc(Nc2nc(Nc3ccccc3)nc(Nc3ccccc3)n2)c1`, the growth is 95.9%.
As to `Cc1sc2nc(NCCc3c[nH]c4ccc(Cl)cc34)[nH]c(=O)c2c1C`, the growth is 7.05% (active).
Regarding `Nc1ncnc2c1c(-c1ccc(Oc3ccccc3)cc1)nn2C[C@@H]1SSC[C@H]1O`, the growth is -27.5% (active).
